Records with an inconclusive call do not appear. The source made the active and inactive calls. Unless noted, calls come from the whole dose curve; as a rule, active = well fitted curve in either direction with a large enough effect (not every such curve was filed as active); inconclusive = small, poorly fitted or top-dose-only effect, or another doubt; inactive = flat fitted curve, though single readings scatter.
Assays:
[1] = target: Lysosomal acid glucosylceramidase (Homo sapiens) (UniProt P04062); assay: Glucocerebrosidase-p2 (AID 348; in the data active = potency below about 10 µM; note: potency is the fitted concentration of half-maximal effect); settings: purified GBA, blue fluorogenic substrate, 40 min
Outline: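 Normal human glucocerebrosidase (0.2 nM) with blue fluorogenic substrate (80 uM final) in citrate/phosphate pH 5.9 with 10mM sodium taurocholate, 0.01% tween-20; 40 min RT, NaOH/glycine stop; fluorescence Ex 365/Em 440; AC50 from a titration from 0.6 nM upwards.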

[2] = AP1 Signaling Pathway (AID 357); settings: ME-180 AP-1-bla reporter, EGF-induced, beta-lactamase ratio, 5 h; at 7.69 µM (top of the series) unless noted;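 note: ME-180 reporter cells stimulated with EGF at its EC50 level; % is set by controls: 0 for no effect and ±100 for the full control effect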
Outline: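 Cells are seeded overnight, exposed to compound titrations and an EC50 level of EGF for 5 hours at 37 °C, then loaded with CCF4 dye for 2.5 hours. Beta-lactamase activity under the AP-1 element is read as a blue/green ratio.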

[3] = NFAT Signaling Pathway (AID 444); settings: Jurkat NFAT-bla M1, carbachol, beta-lactamase ratio, 5 h; at 7.69 µM (top of the series) unless noted;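 note: carbachol stimulus at about its EC50 of 1 µM final; % is set by controls: 0 for no effect and ±100 for the full control effect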
Outline: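 Jurkat cells carrying an NFAT-driven β-lactamase reporter and co-transfected muscarinic M1 receptor were treated with compound plus carbachol (1 uM final, an EC50 level) for 5 h at 37 °C. CCF4 loading followed for 1 h at RT; 460/530 nm ratio gave %activity.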

[4] = Stat Signaling Pathway (AID 446); settings: ME-180 SIE beta-lactamase reporter, IL-6 stimulated, 5 h; at 7.69 µM (top of the series) unless noted;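 note: ME-180 cervical cancer cells given 40 pM IL-6 alongside compound; SIE-controlled beta-lactamase reporter measured as 460/530 nm FRET emission ratio; % is set by controls: 0 for no effect and ±100 for the full control effect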
Outline: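 FRET read-out (405 nm excitation, 460/530 nm emission) of a beta-lactamase reporter under a STAT-inducible element in ME-180 cervical carcinoma cells. Cells with compound receive 40 pM IL-6 for 5 h. Values are normalised to AC90 stimulation and AC90 JAK-inhibitor controls.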

[5] = target: Glucocorticoid receptor (Homo sapiens) (UniProt P04150); assay: GR-GFP Redistribution (AID 450;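 active = compounds whose dose series gives a full or clear partial fitted curve of increased nuclear translocation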; note: potency is the fitted concentration of half-maximal effect); settings: U2OS GR-GFP nuclear translocation, laser cytometry, 2 h
[6] = target: Glucocorticoid receptor (Homo sapiens) (UniProt P04150); assay: GR-EFC Redistribution (AID 451; calls by dose curve; note: potency is the fitted concentration of half-maximal effect); settings: CHO-K1 GR-EFC translocation, beta-gal luminescence, 2 h
Outline: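 CHO-K1 cells stably expressing nuclear-localized β-gal enzyme acceptor and GR fused C-terminally to the enzyme donor fragment; ligand-driven nuclear translocation restores β-gal by complementation. Compounds titrated up to 46 uM final, 2 h at 37 °C; luminescence read.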

[7] = target: Mitogen-activated protein kinase 10 (Mus musculus) (UniProt Q61831); assay: JNK3 AlphaScreen Assay (AID 530); settings: JNK3 lysate, c-Jun phosphorylation; series mostly up to 57.1 µM;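 note: kinase came from lysate of stimulated human HepG2 cells; signal reports phosphorylation of biotinylated GST-cJun 1-79 at Ser73 with 10 µM ATP; % is set by controls: 0 for no effect and ±100 for the full control effect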
Outline: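 Phosphorylation of biotinylated GST-cJun(1-79) at Ser73 is measured by AlphaScreen proximity luminescence. Enzyme is JNK3 in HepG2 lysates activated with interleukin-1beta and tumor necrosis factor alpha; ATP is 10 uM final.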

[8] = target: 3',5'-cyclic-AMP phosphodiesterase 4B (Homo sapiens) (UniProt Q07343); assay: qHTS Assay for Inhibitors of PDE-IV (AID 607; active = well fitted activation curve with a large enough effect in the main read-out, with a control signal flat, not every such curve was filed as active; note: % of control where 0% means no effect); settings: HEK293 ACTOne CNG channel cells, membrane potential fluorescence; series mostly up to 22.9 µM
Outline: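 Cell-based read-out of cAMP via a modified cyclic nucleotide-gated channel and membrane potential dye (535/590 nm) in HEK293 cells expressing PDE4 endogenously. Compounds tested up to 22.9 uM final; 100 uM RO 20-1724 reference.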

[9] = target: Cytochrome P450 2D6 (Homo sapiens) (UniProt P10635); assay: qHTS Assay for Inhibitors and Substrates of Cytochrome P450 2D6 (AID 891; active = well fitted curve in the direction sought with a large enough effect; an effect the other way counts as inactive or inconclusive; note: potency is the fitted concentration of half-maximal effect; nearly all actives have a fitted effect of over 60% in size); settings: recombinant CYP2D6, luciferin-ME EGE luminescence; series mostly up to 57.1 µM
Outline: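 Luminescent read-out of luciferin formed by 5 nM human CYP2D6 demethylating 30 uM Luciferin-ME EGE (Km level) over 60 min at room temperature after NADPH regeneration addition. Data normalized to full inhibition by 1.43 uM quinidine.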

[10] = Confirmation and Secondary Assay for Modulators of Hemoglobin Beta Chain Splicing at IVS2 654 locus (AID 910; active = well fitted curve in the direction sought with a large enough effect; an effect the other way counts as inactive or inconclusive;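 note: per-well total GFP intensity by laser scanning cytometry after 2-day treatment; % of control where 0% means no effect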); settings: HeLa EGFP-654 splicing reporter, GFP fluorescence, 48 h; series mostly up to 38.3 µM
Outline: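 HeLa cells stably carrying EGFP interrupted by mutant beta-globin IVS2-654 intron (CMV-driven) were treated with compound for 2 days at 37C; corrected splicing was scored as total peak GFP intensity per well (488 nm excitation, 500-520 nm emission).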

[11] = qHTS Assay for Identification of Small Molecule Agonists for Hypoxia Response Element Signaling Pathway (AID 914; active = well fitted activation curve with a large enough effect in the signal ratio, with a control signal flat, not every such curve was filed as active; the % refers to the signal ratio; note: % of control where 0% means no effect); settings: ME-180 (cervical carcinoma) HRE-bla reporter, beta-lactamase ratio, CoCl2, 17 h; activation: stronger effect = higher value
Outline: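 Read-out: CCF4 FRET ratio of 460nm to 530nm emission (excitation 405nm) after 2.5 hours at room temperature, taken from HRE-bla ME-180 cells that had been exposed to compound and EC50 CoCl2 for 17 hours.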

[12] = Confirmation and Secondary Assay for Modulators of Hemoglobin Beta Chain Splicing at IVS2 705 locus (AID 930; active = well fitted curve in the direction sought with a large enough effect; an effect the other way counts as inactive or inconclusive;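 note: HeLa cells stably expressing the EGFP-705 splicing reporter; GFP fluorescence per well restored by corrected splicing of the IVS2-705 intron in EGFP; % of control where 0% means no effect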); settings: HeLa EGFP-705 splicing reporter, GFP fluorescence, 48 h; series mostly up to 38.3 µM
Outline: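 HeLa EGFP-705 reporter; 500 cells/well, o/n 37C 5% CO2; cpd 2 d; 488 ex/500-520 em laser scan; total peak GFP intensity/well. Ref: 500 nM […] antisense PNA.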

[13] = qHTS Assay for Lipid Storage Modulators (AID 1519; calls by dose curve); settings: Drosophila S3 cells, BODIPY lipid droplet/cell ratio, laser cytometry, cells loaded with oleic acid; for activity change, negative = inhibition: at 57.5 µM (top of the series)
Outline: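 Cells seeded at 5,000 per well were treated with compounds over a concentration series and loaded with oleic acid (400 uM, as added). Lipid droplet fluorescence (488 nm excitation, 500-530 nm channel) was read by laser-scanning cytometry and normalized to 20 uM Triacsin C.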

[14] = target: Ubiquitin carboxyl-terminal hydrolase 1 (Homo sapiens) (UniProt O94782); assay: Inhibitors of USP1/UAF1: Pilot qHTS (AID 504865; active = well fitted curve in the direction sought with a large enough effect; an effect the other way counts as inactive or inconclusive;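 note: rhodamine fluorescence freed from ubiquitin-rhodamine substrate followed over time; top concentration of the series differs between compounds; % is set by controls: 0 for no effect and ±100 for the full control effect; nearly all actives have a fitted effect of over 35% in size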); settings: purified USP1/UAF1, Ub-rhodamine cleavage fluorescence; series mostly up to 54.9 µM
Outline: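 Deubiquitinase activity followed as kinetic rhodamine fluorescence release from 150 nM Ub-Rho. 1 nM USP1/UAF1 with compound, after 15 min room-temperature preincubation, in HEPES pH 7.8 buffer containing TCEP, EDTA, BSA and Tween-20.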

[15] = Primary qHTS for small molecule stabilizers of the endoplasmic reticulum resident proteome: Secreted ER Calcium Modulated Protein (SERCaMP) assay (AID 1508630; active = well fitted curve in the direction sought with a large enough effect; an effect the other way counts as inactive or inconclusive; note: % is set by controls: 0 for no effect and ±100 for the full control effect); settings: SH-SY5Y GLuc-SERCaMP (Gaussia luciferase released on ER calcium loss) secretion, thapsigargin, luminescence; series mostly up to 38.4 µM
Outline: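 The SH-SY5Y reporter protocol was run at 3 concentrations up to 38.3 uM (primary) or 11 concentrations (follow-up): 16 h compound, 100 nM thapsigargin for 4 h, then extracellular luciferase luminescence.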

[16] = target: Cytochrome P450 1A2 (Homo sapiens) (UniProt P05177); assay: p450-cyp1a2 (AID 410; calls by dose curve; note: potency is the fitted concentration of half-maximal effect;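 for activity change, negative = inhibition: -100% = full effect of reference inhibitor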); settings: recombinant CYP1A2, luciferin-ME demethylation, luminescence; series mostly up to 57 µM
Outline: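 Luminescent demethylation readout: Luciferin-ME (100uM, equal to Km) turned over by 20nM CYP1A2 for 60 min at room temperature after NADPH regeneration addition, following 10 min compound preincubation. Normalization used 57 uM furafylline as full inhibition.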

[17] = target: Cytochrome P450 2C19 (Homo sapiens) (UniProt P33261); assay: qHTS Assay for Inhibitors and Substrates of Cytochrome P450 2C19 (AID 899; active = well fitted curve in the direction sought with a large enough effect; an effect the other way counts as inactive or inconclusive; note: potency is the fitted concentration of half-maximal effect; nearly all actives have a fitted effect of over 60% in size); settings: recombinant CYP2C19, luciferin-H EGE luminescence; series mostly up to 57.1 µM
Outline: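 NADPH-dependent conversion of Luciferin-H EGE (10uM, at KM) by 5nM enzyme in 50mM KPO4, 60 min at 37C following 10 min compound preincubation. Stopped with luciferin detection buffer; luminescence read after 20 min.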

[18] = target: Cytochrome P450 3A4 (Homo sapiens) (UniProt P08684); assay: qHTS Assay for Inhibitors and Substrates of Cytochrome P450 3A4 (AID 884; active = well fitted curve in the direction sought with a large enough effect; an effect the other way counts as inactive or inconclusive; note: % is set by controls: 0 for no effect and ±100 for the full control effect; nearly all actives have a fitted effect of over 50% in size); settings: recombinant CYP3A4, Luciferin-PPXE luminescence; series mostly up to 57.1 µM
Outline: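 Luminescent readout of luciferin produced by CYP3A4 (20 nM) dealkylation of Luciferin-PPXE, 25 uM (its KM). NADPH-driven reaction ran 60 min at RT after 10 min compound preincubation; data scaled to 57 uM ketoconazole as 100% inhibition.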

[19] = target: Cytochrome P450 3A4 (Homo sapiens) (UniProt P08684); assay: qHTS Assay for Activators of Cytochrome P450 3A4 (AID 885; active = well fitted curve in the direction sought with a large enough effect; an effect the other way counts as inactive or inconclusive; note: nearly all actives have a fitted effect of over 65% in size); settings: recombinant CYP3A4, Luciferin-PPXE luminescence, 60 min; series mostly up to 57.1 µM
Outline: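 Luminescent readout of luciferin formed from 25 uM Luciferin-PPXE (KM level) by 20 nM CYP3A4 in 200 mM KPO4, with 60 min NADPH-driven reaction at room temperature after 10 min compound exposure. Ketoconazole (57 uM) defined 100% inhibition.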

[20] = measured here: cell count channel max response
[21] = measured here: lipid channel max response

Sequence of Lysosomal acid glucosylceramidase (Homo sapiens) (P04062 whole entry, looked up): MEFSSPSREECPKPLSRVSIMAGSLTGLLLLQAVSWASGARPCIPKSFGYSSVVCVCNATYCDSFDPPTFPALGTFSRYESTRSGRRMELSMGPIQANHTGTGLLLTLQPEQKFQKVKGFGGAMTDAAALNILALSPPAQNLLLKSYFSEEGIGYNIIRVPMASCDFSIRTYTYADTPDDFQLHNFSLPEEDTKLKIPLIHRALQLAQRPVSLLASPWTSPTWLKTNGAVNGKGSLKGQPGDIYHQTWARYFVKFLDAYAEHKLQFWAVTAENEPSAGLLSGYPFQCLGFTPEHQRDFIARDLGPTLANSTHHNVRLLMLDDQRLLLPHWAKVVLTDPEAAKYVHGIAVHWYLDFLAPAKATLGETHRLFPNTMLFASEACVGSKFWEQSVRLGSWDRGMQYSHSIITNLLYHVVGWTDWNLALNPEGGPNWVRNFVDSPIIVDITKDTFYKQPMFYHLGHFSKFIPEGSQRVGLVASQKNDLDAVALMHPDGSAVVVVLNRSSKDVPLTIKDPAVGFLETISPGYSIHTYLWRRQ
Sequence of Glucocorticoid receptor (Homo sapiens) (P04150 whole entry, looked up, the tested form may be a part): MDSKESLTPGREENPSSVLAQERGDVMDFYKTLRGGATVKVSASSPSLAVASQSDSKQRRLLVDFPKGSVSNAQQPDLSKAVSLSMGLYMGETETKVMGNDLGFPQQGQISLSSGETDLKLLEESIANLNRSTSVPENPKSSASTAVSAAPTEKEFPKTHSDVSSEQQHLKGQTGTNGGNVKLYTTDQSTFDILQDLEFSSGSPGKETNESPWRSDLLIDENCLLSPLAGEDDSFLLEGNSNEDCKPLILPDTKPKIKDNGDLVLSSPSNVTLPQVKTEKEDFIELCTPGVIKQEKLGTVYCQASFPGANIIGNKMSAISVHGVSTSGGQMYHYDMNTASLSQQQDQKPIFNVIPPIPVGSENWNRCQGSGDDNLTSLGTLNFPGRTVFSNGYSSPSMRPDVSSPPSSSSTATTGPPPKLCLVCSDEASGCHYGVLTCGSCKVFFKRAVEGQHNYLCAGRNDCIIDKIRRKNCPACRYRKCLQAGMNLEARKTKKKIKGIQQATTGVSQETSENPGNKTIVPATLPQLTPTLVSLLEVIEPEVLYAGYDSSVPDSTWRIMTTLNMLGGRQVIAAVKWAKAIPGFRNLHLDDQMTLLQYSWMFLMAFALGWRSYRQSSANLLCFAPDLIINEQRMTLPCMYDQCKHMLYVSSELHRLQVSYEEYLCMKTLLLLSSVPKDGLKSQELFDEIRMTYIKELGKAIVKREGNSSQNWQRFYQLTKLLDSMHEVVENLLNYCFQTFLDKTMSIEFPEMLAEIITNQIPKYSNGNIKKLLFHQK
Sequence of 3',5'-cyclic-AMP phosphodiesterase 4B (Homo sapiens) (Q07343 whole entry, looked up): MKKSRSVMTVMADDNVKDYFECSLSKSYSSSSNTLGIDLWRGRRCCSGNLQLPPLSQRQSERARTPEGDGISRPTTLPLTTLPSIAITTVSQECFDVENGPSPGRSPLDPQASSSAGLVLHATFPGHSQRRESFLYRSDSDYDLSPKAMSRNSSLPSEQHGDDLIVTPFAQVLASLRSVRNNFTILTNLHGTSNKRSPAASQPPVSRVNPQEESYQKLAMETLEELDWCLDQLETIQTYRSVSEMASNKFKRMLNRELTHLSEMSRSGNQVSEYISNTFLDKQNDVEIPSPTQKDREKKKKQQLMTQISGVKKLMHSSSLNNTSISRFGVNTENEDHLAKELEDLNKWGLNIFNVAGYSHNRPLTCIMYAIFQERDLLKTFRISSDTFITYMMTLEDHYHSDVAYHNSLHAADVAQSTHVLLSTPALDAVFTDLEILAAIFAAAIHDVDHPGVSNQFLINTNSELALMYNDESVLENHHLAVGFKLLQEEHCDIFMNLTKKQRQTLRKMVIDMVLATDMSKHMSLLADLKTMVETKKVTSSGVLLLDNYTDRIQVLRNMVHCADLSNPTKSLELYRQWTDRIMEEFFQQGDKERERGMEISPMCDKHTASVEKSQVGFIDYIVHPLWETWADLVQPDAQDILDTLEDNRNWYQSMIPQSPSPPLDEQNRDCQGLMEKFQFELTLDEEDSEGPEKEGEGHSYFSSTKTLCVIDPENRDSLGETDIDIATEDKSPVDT
Sequence of Cytochrome P450 1A2 (Homo sapiens) (P05177 whole entry, looked up): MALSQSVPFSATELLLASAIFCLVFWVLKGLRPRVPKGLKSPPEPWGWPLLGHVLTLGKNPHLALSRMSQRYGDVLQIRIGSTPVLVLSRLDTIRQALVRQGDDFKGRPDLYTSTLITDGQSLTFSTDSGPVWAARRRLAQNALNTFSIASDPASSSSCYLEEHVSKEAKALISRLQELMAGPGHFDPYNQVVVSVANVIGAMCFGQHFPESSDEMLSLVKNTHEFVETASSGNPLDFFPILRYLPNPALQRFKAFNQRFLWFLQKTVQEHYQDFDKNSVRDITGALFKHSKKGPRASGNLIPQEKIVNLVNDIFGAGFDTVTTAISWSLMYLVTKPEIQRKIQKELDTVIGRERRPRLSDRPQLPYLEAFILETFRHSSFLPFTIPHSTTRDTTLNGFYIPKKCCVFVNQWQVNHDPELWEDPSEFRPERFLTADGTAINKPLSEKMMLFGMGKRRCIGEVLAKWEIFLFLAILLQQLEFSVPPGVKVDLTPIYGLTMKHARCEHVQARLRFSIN
Sequence of Cytochrome P450 3A4 (Homo sapiens) (P08684 whole entry, looked up): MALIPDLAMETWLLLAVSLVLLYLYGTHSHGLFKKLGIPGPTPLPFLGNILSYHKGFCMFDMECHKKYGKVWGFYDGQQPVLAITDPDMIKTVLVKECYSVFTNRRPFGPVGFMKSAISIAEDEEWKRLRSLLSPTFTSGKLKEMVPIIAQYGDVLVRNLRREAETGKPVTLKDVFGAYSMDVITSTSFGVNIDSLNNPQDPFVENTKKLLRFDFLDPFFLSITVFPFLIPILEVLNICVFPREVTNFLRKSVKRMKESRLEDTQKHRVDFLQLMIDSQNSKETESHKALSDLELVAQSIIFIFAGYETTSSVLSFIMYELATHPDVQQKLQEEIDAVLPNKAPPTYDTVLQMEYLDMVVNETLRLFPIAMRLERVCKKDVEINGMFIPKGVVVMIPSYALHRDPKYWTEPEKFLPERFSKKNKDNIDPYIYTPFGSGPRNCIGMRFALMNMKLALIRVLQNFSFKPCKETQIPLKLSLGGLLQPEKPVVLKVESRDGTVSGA
Sequence of Cytochrome P450 2C19 (Homo sapiens) (P33261 whole entry, looked up): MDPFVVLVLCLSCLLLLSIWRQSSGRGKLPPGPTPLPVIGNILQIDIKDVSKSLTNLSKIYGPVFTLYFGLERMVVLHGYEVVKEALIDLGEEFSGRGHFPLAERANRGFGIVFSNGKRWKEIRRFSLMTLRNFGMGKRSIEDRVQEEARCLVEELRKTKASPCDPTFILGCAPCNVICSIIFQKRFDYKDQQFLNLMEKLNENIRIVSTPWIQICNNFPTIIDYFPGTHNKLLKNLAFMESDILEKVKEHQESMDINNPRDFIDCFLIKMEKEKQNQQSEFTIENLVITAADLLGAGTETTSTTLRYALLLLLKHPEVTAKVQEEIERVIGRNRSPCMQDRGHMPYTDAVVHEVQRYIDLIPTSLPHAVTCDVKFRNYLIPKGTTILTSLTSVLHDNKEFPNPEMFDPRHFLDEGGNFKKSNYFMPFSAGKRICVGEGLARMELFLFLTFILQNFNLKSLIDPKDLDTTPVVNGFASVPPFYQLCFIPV
Sequence of Cytochrome P450 2D6 (Homo sapiens) (P10635 whole entry, looked up): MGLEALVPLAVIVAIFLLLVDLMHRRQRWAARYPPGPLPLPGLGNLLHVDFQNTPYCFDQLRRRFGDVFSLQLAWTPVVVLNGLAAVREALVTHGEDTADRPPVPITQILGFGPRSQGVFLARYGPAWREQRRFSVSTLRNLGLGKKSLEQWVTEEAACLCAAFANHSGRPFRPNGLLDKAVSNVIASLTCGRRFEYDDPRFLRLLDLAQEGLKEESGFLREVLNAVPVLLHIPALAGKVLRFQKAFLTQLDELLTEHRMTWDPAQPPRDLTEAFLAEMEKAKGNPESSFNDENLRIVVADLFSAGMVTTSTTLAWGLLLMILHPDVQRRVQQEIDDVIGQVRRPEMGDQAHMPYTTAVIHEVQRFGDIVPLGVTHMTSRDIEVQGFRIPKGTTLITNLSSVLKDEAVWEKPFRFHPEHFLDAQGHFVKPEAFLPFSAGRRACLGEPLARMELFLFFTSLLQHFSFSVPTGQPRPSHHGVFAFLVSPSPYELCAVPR
Sequence of Ubiquitin carboxyl-terminal hydrolase 1 (Homo sapiens) (O94782 whole entry, looked up): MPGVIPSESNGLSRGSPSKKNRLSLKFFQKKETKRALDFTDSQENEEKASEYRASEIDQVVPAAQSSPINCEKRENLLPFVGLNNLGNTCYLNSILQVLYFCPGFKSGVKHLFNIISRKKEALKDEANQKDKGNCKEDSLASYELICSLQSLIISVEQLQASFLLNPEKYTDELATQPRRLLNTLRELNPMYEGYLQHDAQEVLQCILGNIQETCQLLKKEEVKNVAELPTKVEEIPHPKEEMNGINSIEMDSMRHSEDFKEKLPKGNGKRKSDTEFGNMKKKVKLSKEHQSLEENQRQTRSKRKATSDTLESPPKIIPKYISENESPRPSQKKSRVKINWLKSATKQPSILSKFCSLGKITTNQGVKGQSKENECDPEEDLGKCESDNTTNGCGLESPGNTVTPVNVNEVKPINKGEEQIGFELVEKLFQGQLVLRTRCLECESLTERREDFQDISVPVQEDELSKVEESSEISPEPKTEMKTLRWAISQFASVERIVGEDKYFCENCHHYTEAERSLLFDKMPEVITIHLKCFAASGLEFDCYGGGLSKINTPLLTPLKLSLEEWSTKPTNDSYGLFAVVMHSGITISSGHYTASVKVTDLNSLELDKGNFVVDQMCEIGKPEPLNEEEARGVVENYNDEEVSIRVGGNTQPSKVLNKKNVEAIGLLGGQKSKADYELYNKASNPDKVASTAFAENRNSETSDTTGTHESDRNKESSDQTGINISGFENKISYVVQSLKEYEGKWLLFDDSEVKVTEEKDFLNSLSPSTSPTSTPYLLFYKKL

CN(C)Cc1ccccc1-c1cc(N(C)C)ncn1
active: Potency [9] 1.26 µM
12%: max response [13, 21]
inactive: Potency [1] > 11.4 µM | activity change, negative = inhibition [2] -1.87% | activity change, negative = inhibition [3] -11.7% | activity, negative = inhibition [4] 7.42% | Potency [5] > 46 µM | Potency [6] > 46 µM | Potency [7] | Potency [8] | Potency [10] | activation [11] 5.79% | outcome [12] | activity change, negative = inhibition [13] 5.84% | Potency [14] | outcome [15]
8.47%: max response [13, 20]

COc1ccc(NC(=O)N2CCC3(CC2)CCN(S(C)(=O)=O)CC3)cc1
inactive: Potency [1] > 11.4 µM | activity change, negative = inhibition [2] -1.54% | Potency [16] | activity, negative = inhibition [4] 2.59% | Potency [6] > 46 µM | Potency [7] | Potency [8] | activity change, negative = inhibition [13] 8.18% | outcome [15]
16.5%: max response [13, 20]
28.9%: max response [13, 21]
active: Potency [17] 3.16 µM

CN(C)c1ccc(-c2cncnc2NCc2ccccc2)cc1
inactive: Potency [1] > 11.4 µM | activity change, negative = inhibition [2] -0.796% | activity, negative = inhibition [4] -2.24% | Potency [6] > 46 µM | Potency [18] | Potency [10] | outcome [12] | activity change, negative = inhibition [13] 9.86% | outcome [15]
16.1%: max response [13, 21]
-3.1%: max response [13, 20]
active: Potency [16] 1 µM | Potency [17] 0.398 µM

Cn1cccc1C(=O)N1CCC2(CCN(Cc3ccncc3)CC2)CC1
inactive: Potency [1] > 11.4 µM | activity change, negative = inhibition [2] -3.94% | activity, negative = inhibition [4] -9.94% | Potency [7] | Potency [8] | Potency [19] | activation [11] -5.1% | activity change, negative = inhibition [13] 4.51% | outcome [15]
-5.01%: max response [13, 20]
3.28%: max response [13, 21]
active: Potency [16] 15.8 µM

O=C(c1ccco1)N1CCC[C@@]2(CCN(c3ncccn3)C2)C1
17.7%: max response [13, 20]
23.3%: max response [13, 21]
inactive: Potency [1] > 11.4 µM | activity change, negative = inhibition [2] -6.68% | activity change, negative = inhibition [3] -7.21% | activity, negative = inhibition [4] -5.91% | Potency [6] > 46 µM | Potency [7] | activity change, negative = inhibition [13] 3.43% | outcome [15]

Cc1noc(C)c1C(=O)N1CCC2(CC1)CCN(c1ncccn1)CC2
6.46%: max response [13, 20]
inactive: Potency [1] > 11.4 µM | activity change, negative = inhibition [2] 16.2% | activity change, negative = inhibition [3] 5.74% | activity, negative = inhibition [4] 3.32% | Potency [6] > 46 µM | Potency [7] | Potency [8] | activity change, negative = inhibition [13] 5.54% | outcome [15]
13.5%: max response [13, 21]

Reference: PubChem BioAssay (NCATS)
